These results are taken from PubChem BioAssay (NCATS).

Structures are written as SMILES. Records with an inconclusive call do not appear. Active and inactive are the calls of the source. The call rests on the fitted dose curve; in most records, active means well fitted cell-killing curve with a large enough effect; inconclusive means small, poorly fitted or top-dose-only effect; inactive means flat fitted curve, though single readings scatter.
On the % scale 0 is the no-effect control and ±100 the full control effect; potency means the concentration at half of the fitted maximal effect.

This test is described as follows: Cellular viability qHTS for adrenocortical cancer (ACC) cell line SW-13 (AID 1963989). Further: nearly all actives have a fitted effect of over 65% in size.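 On activity (max response): cells grown in serum-free medium with ITS supplement.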 The settings on record: SW-13 ACC cells viability, CellTiter-Glo, 48 h; activity (max response): stronger effect = lower value. In outline: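 Luminescent ATP read-out (CellTiter-Glo, 20 min at room temperature) measured metabolically competent SW-13 cells after 48 h compound treatment. Final concentrations spanned up to 46 uM; bortezomib served as positive control.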
Regarding `CN1CCCCC1CCN1c2ccccc2Sc2ccc(S(C)=O)cc21` (configuration not stated), the activity (max response) is -6.63% (inactive). Take `C[C@@H](O[C@H]1OCCN(Cc2n[nH]c(=O)[nH]2)[C@H]1c1ccc(F)cc1)c1cc(C(F)(F)F)cc(C(F)(F)F)c1`: the Potency was 18.4 µM (active). Take `CCCCC1C(=O)N(c2ccccc2)N(c2ccccc2)C1=O`: the activity (max response) is -21.3% (inactive). Consider `CCCc1c(OCCCOc2ccc(OCC(=O)O)cc2)ccc(C(C)=O)c1O`, for which the activity (max response) is -13.7% (inactive).

Regarding `C/C(O)=C(\C#N)C(=O)Nc1ccc(C(F)(F)F)cc1`, the activity (max response) was -8.43% (inactive). For the molecule `Cc1nc(C2CCCCC2)c(-c2ccc(S(N)(=O)=O)c(F)c2)o1`, the activity (max response) is 16% (inactive). For `COc1ccccc1Oc1c(NS(=O)(=O)c2ccc(C(C)(C)C)cc2)nc(-c2ncccn2)nc1OCCO`, the activity (max response) was -3.16% (inactive). Consider `CCc1cnn2c(NCc3ccc[n+]([O-])c3)cc(N3CCCC[C@H]3CCO)nc12`, for which the Potency was 0.0355 µM (active). For the molecule `Cc1cc(O)c(-c2ccc([C@@H](C)CN)cc2)c2c1[nH]c(=O)c1sccc12`, the activity (max response) was -7.01% (inactive). With `CC(=O)OC/C=C(C)/C=C/C=C(C)/C=C/C1=C(C)CCCC1(C)C`, the activity (max response) was 4.17% (inactive). Regarding `Cc1c(F)cc(C(=O)NC2CC2)cc1-c1c(F)cn2c(C(C)(C)C)nnc2c1F`, the activity (max response) is -10.3% (inactive). Consider `CC[C@H](c1ccc(O)cc1)[C@@H](CC)c1ccc(O)cc1`, for which the Potency was 5.17 µM (active). For the molecule `CN1CCN(C2=Nc3ccccc3Oc3ccc(Cl)cc32)CC1`, the activity (max response) is -13.7% (inactive).

`O=C(/C=C/N1C[C@H]2C[C@@H]1CN2c1ccccn1)c1ccccc1O`: the activity (max response) was -11.7% (inactive). For `CCc1ccc(/C=C2/SC(=S)NC2=O)cc1`, the Potency is 25.1 µM (active). For `Cc1ccc2c(c1)c1c3n2CCNC3CCC1` (configuration not stated), the activity (max response) is -5.85% (inactive). In the case of `O=C(Nc1cccc(C(F)(F)F)c1)c1cccc2cc(Oc3cc(CO)ncn3)ccc12`, the activity (max response) is 9.86% (inactive). With `CCC(=O)c1c(O)cc(O)cc1O`, the activity (max response) is -1.99% (inactive).

Turning to `C/C=C/CC(C)C(O)C1C(=O)NC(CC)C(=O)N(C)CC(=O)N(C)C(CC(C)C)C(=O)NC(C(C)C)C(=O)N(C)C(CC(C)C)C(=O)NC(C)C(=O)NC(C)C(=O)N(C)C(CC(C)C)C(=O)N(C)C(CC(C)C)C(=O)N(C)C(C(C)C)C(=O)N1C` (configuration not stated), the activity (max response) was -11.5% (inactive). `COc1ccc(S(=O)(=O)Nc2nnc(CC(C)C)s2)cc1`: the activity (max response) was -5.12% (inactive). As to `C=CC(=O)Nc1ccc(F)c(-c2ncnc3[nH]cc(C(=O)OCC)c23)c1`, the Potency is 22.4 µM (active). As for `CC(C)=CCC/C(C)=C/CC/C(C)=C/CSc1ccccc1C(=O)O`, the activity (max response) is -19.3% (inactive). Consider `Nc1ccc2cc3ccc(N)cc3nc2c1`, for which the Potency is 6.51 µM (active). On to `N#CCC1(n2cc(-c3ncnc4[nH]ccc34)cn2)CN(C2CCN(C(=O)c3ccnc(C(F)(F)F)c3F)CC2)C1`, for which the activity (max response) is -10.7% (inactive). For the molecule `c1ccc(-c2ccc(C(c3ccccc3)n3ccnc3)cc2)cc1` (configuration not stated), the Potency was 18.4 µM (active). As for `CCOC(=O)C(=O)CCc1ccccc1`, the activity (max response) is 6.65% (inactive). For the molecule `COC(=O)[C@H]1[C@H]2C[C@@H]3c4[nH]c5cc(OC)ccc5c4CCN3C[C@H]2C[C@@H](OC(=O)c2cc(OC)c(OC)c(OC)c2)[C@@H]1OC`, the activity (max response) is -15.6% (inactive).

With `O=C(O)CN1C(=O)c2cccc3cccc(c23)C1=O`, the activity (max response) was -3.53% (inactive). Take `CC(C)C(N)C(=O)OCC(CO)OCn1cnc2c(=O)[nH]c(N)nc21` (configuration not stated): the activity (max response) is -23% (inactive). For the molecule `Cc1c(Cl)cccc1Nc1ccccc1C(=O)O`, the activity (max response) is -8.75% (inactive).

Regarding `COc1ccc2nc(NC(=O)Nc3ccccc3)sc2c1`, the activity (max response) is -20% (inactive). Turning to `CO[C@H]1/C=C/O[C@@]2(C)Oc3c(C)c(O)c4c(O)c(c5c(nc6cc(C)ccn65)c4c3C2=O)NC(=O)/C(C)=C\C=C\[C@H](C)[C@H](O)[C@@H](C)[C@@H](O)[C@@H](C)[C@H](OC(C)=O)[C@@H]1C`, the Potency is 25.1 µM (active). As to `Cc1cc(CC(=O)O)c(C)n1-c1ccc(Cl)cc1`, the activity (max response) was 4.84% (inactive). For `CC1=C(C(=O)OC(C)C)C(c2cccc([N+](=O)[O-])c2)C(C(=O)OC2CN(C(c3ccccc3)c3ccccc3)C2)=C(N)N1` (configuration not stated), the activity (max response) was -4.04% (inactive). In the case of `CCC(CN)=C(c1ccccc1)c1ccccc1`, the activity (max response) was -12.8% (inactive). As for `CC(C)(C)C(=O)CN1C(=O)[C@H](NC(=O)Nc2cccc(C(=O)O)c2)CN(C2CCCCC2)c2ccccc21`, the activity (max response) was 11.5% (inactive). Turning to `CC(=O)OCC(=O)[C@H]1CC[C@H]2[C@@H]3CCC4=CC(=O)CC[C@]4(C)[C@H]3CC[C@]12C`, the activity (max response) is 2.66% (inactive).
